# Screening data: PubChem BioAssay, Broad Institute
# Hits are enriched below; roughly 1.2% of the tested compounds scored in any of these assays.
# RAD54 inh: blocks human RAD54 Holliday junction branch migration; inhibition, % at 10.4 µM; 360,000 tested, 0.14% active; Q92698; FAM/BHQ fluorescence;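 active = mean normalized replicate activity at least 40 and at least half of replicates scoring 40 or more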;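 note: 0% = median of neutral control wells and 100% = median of positive control wells; inhibitors cause a drop in the FAM fluorescence signal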
# Target sequence (Q92698 whole entry, looked up): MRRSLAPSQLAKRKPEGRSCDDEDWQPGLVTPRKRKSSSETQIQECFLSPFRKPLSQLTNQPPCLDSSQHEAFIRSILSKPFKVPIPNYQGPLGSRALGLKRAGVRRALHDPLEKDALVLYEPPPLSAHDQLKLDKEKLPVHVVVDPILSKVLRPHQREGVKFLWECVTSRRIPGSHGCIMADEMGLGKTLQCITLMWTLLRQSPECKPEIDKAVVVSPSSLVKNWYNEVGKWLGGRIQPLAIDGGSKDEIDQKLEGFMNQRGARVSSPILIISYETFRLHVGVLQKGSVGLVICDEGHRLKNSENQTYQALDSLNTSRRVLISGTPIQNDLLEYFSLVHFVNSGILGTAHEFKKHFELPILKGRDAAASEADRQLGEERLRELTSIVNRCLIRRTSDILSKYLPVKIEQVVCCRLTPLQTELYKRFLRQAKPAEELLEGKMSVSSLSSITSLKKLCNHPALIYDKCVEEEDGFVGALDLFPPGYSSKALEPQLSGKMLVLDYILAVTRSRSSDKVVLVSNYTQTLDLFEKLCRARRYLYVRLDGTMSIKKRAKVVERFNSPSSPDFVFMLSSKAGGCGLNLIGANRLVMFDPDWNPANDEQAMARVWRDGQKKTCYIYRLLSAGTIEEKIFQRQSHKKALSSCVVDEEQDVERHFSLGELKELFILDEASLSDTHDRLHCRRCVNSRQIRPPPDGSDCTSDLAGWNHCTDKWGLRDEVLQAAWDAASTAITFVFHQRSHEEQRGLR
# Casp6 inh: caspase-6 (human) enzyme inhibition. P55212. purified caspase-6, Z-VEID-R110 cleavage fluorescence. inhibition, % at 12.5 µM. 350,000 tested, 0.53% active. AID 686996;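 active = mean inhibition across replicates at least about 35%, with every replicate also reaching that limit, limit read from the data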;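 note: 0% = median of neutral control wells and 100% = no fluorescence left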
# NSD2 HMT inh: inhibitors of human histone methyltransferase NSD2; inhibition, % at 12.5 µM; NSD2 peptide methylation, AlphaScreen, 120 min; AID 743445; O96028; 310,000 tested, 0.54% active; in the data active = inhibition above about 50%
# RAD52 inh: blocks human RAD52 DNA annealing. P43351. recombinant RAD52 DNA annealing, FRET fluorescence. inhibition, % at 18.7 µM. 360,000 tested, 0.46% active. AID 651710;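 active = every replicate showing at least 50% inhibition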
# Glyco luc inh: blocks N-linked glycosylation in D54 reporter cells; D54 ERlucT glycosylation luciferase reporter, 24 h; percent of 100 nM tunicamycin response; reporter increase, % at 12.5 µM; 360,000 tested, 0.23% active; AID 588692;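 active = mean luciferase reporter signal, scaled so untreated is 0 and the glycosylation-blocking control 100, at or above a set limit in every replicate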;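 note: luciferase carries N-glycosylation sites so blocking glycosylation raises the light; 0% = median of neutral control wells and 100% = median of 100 nM tunicamycin wells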
# Alpha artifact: AlphaScreen assay artifact in NSD2 counter-screen; shares compounds with NSD2 HMT inh; AC35, µM (titrated, usually from 10 µM), for inactives: at the top dose activity change, negative = signal loss; AlphaScreen artifact counterscreen, preloaded methylated H4 peptide; 1,500 tested, 9.4% active; call rule not given here
# An asterisk follows results filed as active; i = inactive; / = no result shown.
SMILES,RAD54 inh,Casp6 inh,NSD2 HMT inh,RAD52 inh,Glyco luc inh,Alpha artifact
COc1cc(/C=C/c2cccc[n+]2C)ccc1OCC(=O)Nc1ccccc1C,3.4,-15.9,130.8*,2.8,0.4,-2.9%
CCOC(=O)c1sc(NC(=O)C2CC2)nc1C,-6.0,-0.4,/,-90.9,-2.0,/
CCCNC(=O)N1C[C@H]2[C@@H](c3ccccc31)[C@@H](CO)N2Cc1cc(F)ccc1F,0.9,-5.4,/,-10.5,/,/
N#Cc1c2nc3ccccc3nc2n2cc(NC(=O)c3ccc(F)cc3)ccc12,/,6.9,73.4*,-330.3,-7.6,-4.2%
N#C[C@@H]1[C@@H](c2ccccc2C2=CCCC2)[C@H](CO)N1C(=O)NC1CCCCC1,/,1.8,/,-8.4,/,/
CC(Nc1ccc2ccccc2c1)C(=O)N/N=C/c1ccncc1 (stereo not given),3.4,60.6*,141.4*,-14.1,5.9,-3.9%
N#CCOC(=O)c1sccc1-n1cccc1,1.1,/,2.7,/,-3.0,/
O=C(O)CN1C(=O)/C(=C\c2cccc(OCc3ccc(F)cc3)c2)SC1=S,4.2,/,54.4*,-6.2,0.2,-12.2%
CC(NC(=O)c1cccc(Br)c1)c1ccccc1 (stereo not given),8.0,-0.4,96.5*,-15.6,-2.9,0.0%
Cc1cc(=O)n2nc(N3CCC(C(=O)N4CCN(C)CC4)CC3)sc2n1,2.7,/,36.6,/,-0.4,/
O=C(C1CCCCC1)N1CC2(C1)[C@H](c1ccccc1)[C@H](CO)N2Cc1ccccc1F,/,-1.8,/,-106.5,/,/
O=C(COc1ncnc2c(Cl)cc(Cl)cc12)N1CCCCC1,-4.6,-0.9,53.3*,-10.2,1.7,-6.5%
C[C@@H]1CN([C@H](C)CO)C(=O)c2cccc(NC(=O)c3cnccn3)c2O[C@H]1CN(C)C(=O)Nc1cccc2ccccc12,-2.8,0.1,/,-23.2,/,/
O=C(Cc1ccccc1Cl)NC1(O)C(=O)c2ccccc2C1=O,5.2,14.7,93.7*,-9.4,0.9,4.3%
CC(=O)c1ccc(-n2c(-c3cc(-c4ccco4)[nH]n3)n[nH]c2=S)cc1,-10.5,/,58.8*,/,1.3,-5.5%
O=C(NC1CCCC1)N1CC(=O)N2[C@H](C1)[C@H](c1ccc(-c3cccc(F)c3)cc1)[C@@H]2CO,/,/,/,-3.5,/,/
C[C@@H]1CN([C@@H](C)CO)C(=O)Cc2cc(NS(=O)(=O)c3ccc(Cl)cc3)ccc2O[C@@H]1CN(C)S(C)(=O)=O,-0.4,3.4,/,-7.3,/,/
COc1ccccc1NC(=O)c1ccccc1NS(=O)(=O)N1CCCC1,-7.4,/,83.0*,/,-0.1,-3.5%
C[C@H](CO)N1C[C@H](C)[C@H](CN(C)C(=O)NC2CCCCC2)Oc2ccc(NC(=O)Cc3cn(C)c4ccccc34)cc2CC1=O,-10.3,0.5,/,-8.2,/,/
Cc1nn(C)cc1NC(=O)C[C@H]1CC[C@H]2[C@@H](COc3ccc(NC(=O)C(C)C)cc3C(=O)N2C)O1,-1.7,/,/,/,/,/
O=C(CCN1C(=O)/C(=C\c2ccco2)SC1=S)Nc1ccc(C(=O)O)c(O)c1,-46.2,73.0*,111.1*,-238.7,-0.6,-16.6%
NS(=O)(=O)c1ccc(CNC(=O)CCCSc2ccccc2)cc1,/,0.5,82.2*,-14.1,-0.7,-7.0%
Cc1ccnc(NC(=O)c2ccc(Cl)c(NC(=O)c3ccccc3F)c2)c1,/,/,1.7,/,/,/
CCOc1ccccc1N(C(=O)c1snc(C(N)=O)c1N)C(C(=O)NCC1CCCO1)c1ccc2ncccc2c1 (stereo not given),7.5,-1.7,-1.2,-13.5,0.0,/
Cn1cc2ccc(N)cc2n1,12.2,0.2,87.5*,7.4,9.5,0.5%
SMILES,RAD54 inh,Casp6 inh,NSD2 HMT inh,RAD52 inh,Glyco luc inh,Alpha artifact
CC(C)NC(=O)N1CC2(C1)[C@H](c1ccccc1)[C@@H](CO)N2C(=O)c1ccccn1,/,/,/,7.9,/,/
COc1cc(NC(=O)c2cccnc2)c(Cl)cc1NC(=O)c1ccc(Cl)cc1,-1.1,-1.2,0.0,10.2,0.1,/
O=C(C1CCC1)N1CC(=O)N2[C@@H](CO)[C@@H](c3ccc(-c4ccccc4F)cc3)[C@@H]2C1,/,2.5,/,2.3,/,/
Nc1ccc(N=Nc2ccccc2O)c(N)c1,-2.5,0.4,54.2*,-9.4,-5.8,-15.7%
O=C(Cc1csc(Nc2nc(=S)[nH]c3ccccc23)n1)NCc1ccccc1Cl,1.6,/,-3.3,/,6.5,/
C[C@@H]1CN([C@H](C)CO)C(=O)Cc2cc(NS(=O)(=O)c3ccc(F)cc3)ccc2O[C@H]1CN(C)C(=O)Nc1cccc2ccccc12,-12.9,-2.3,/,2.4,/,/
Cc1cc(=O)oc(C)c1C(=O)OCC(=O)c1ccccc1,3.2,3.3,53.7*,-7.1,-0.6,-5.4%
COc1ccccc1N1CCN(S(=O)(=O)CCNC(=O)c2ccc(Br)o2)CC1,2.9,-1.6,75.6*,-6.7,0.9,-0.7%
Cc1cc2ccccc2c(=O)[nH]1,-4.1,/,/,/,1.9,/
CNCCCOc1cccc(OC(C)C)c1,-6.0,/,92.0*,/,0.0,-3.3%
CO[C@H]1CN(C)C(=O)c2cc(NC(=O)Nc3cc(F)ccc3F)ccc2OC[C@H](C)N(C(=O)c2cnccn2)C[C@H]1C,0.4,0.0,/,-6.7,/,/
CNCCCOc1cccc(Oc2ccccc2)c1,/,1.0,126.8*,5.6,-5.5,-0.1%
CCN(C(=S)Nc1ccc(C(C)=O)cc1)C1CCCCC1,/,-2.1,53.4*,-7.0,-0.6,-2.9%
C[C@@H]1CN([C@H](C)CO)C(=O)Cc2cc(NS(C)(=O)=O)ccc2O[C@@H]1CN(C)CC1CCCCC1,-8.2,4.0,/,4.6,/,/
Nc1nonc1C(=O)NCCNC(=O)c1ccccc1F,-9.9,/,66.6*,/,1.7,1.9%
O=C(C[C@@H]1CC[C@@H]2[C@H](COC[C@H](O)CN2S(=O)(=O)c2ccc(F)cc2)O1)NCC1CC1,-5.5,-0.7,/,2.9,/,/
O=C(Cc1ccc(Cl)cc1)NCc1ccccc1Cl,/,-3.9,-4.3,-7.2,-1.7,/
CC1=NOC(=O)/C1=C\c1ccc(-c2ccc(Br)cc2)o1,/,0.9,69.4*,-23.9,16.4,-0.2%
C[C@H](CO)N1C[C@H](C)[C@H](CN(C)C(=O)Nc2ccc(C(F)(F)F)cc2)Oc2c(NC(=O)CCCCCC(=O)Nc3ccccc3N)cccc2C1=O,/,3.8,/,6.9,/,/
Cc1ccc(Cl)cc1NC(=O)C[n+]1ccc(Cc2ccc([N+](=O)[O-])cc2)cc1,/,8.4,84.1*,26.8,8.7,-10.5%
O=c1c2cnn(-c3ccccc3)c2nc(-c2ccco2)n1-c1ccccc1,-12.5,/,115.4*,/,4.3,-4.3%
C[n+]1cccc2c(Br)ccc([O-])c21,1.0,53.3*,104.3*,34.9,1.5,-1.5%
C[C@@H]1CCCCO[C@H](CN(C)C(=O)CCCN(C)C)[C@@H](C)CN([C@H](C)CO)C(=O)c2cc(NS(=O)(=O)c3cccs3)ccc2O1,-1.5,-6.7,/,7.1,/,/
O=C1CCN2C=Nc3cccc4ccc1c2c34,i,/,114.7*,/,5.6,2.7%
c1ccc(CNCCC(Cc2ccccc2)c2ccco2)cc1 (stereo not given),4.5,-3.2,1.6,-19.7,1.4,/
COc1cc(C(=O)c2nccc3cc(OC)c(OC)cc23)c([N+](=O)[O-])cc1OC,/,20.2,53.8*,-13.1,1.0,-9.3%
